# Results filed as inconclusive are left out. Where a call stands in place of a potency, no number is given. Unmarked numbers belong to inactive results. Active and inactive are the calls of the source. Calls come from the whole dose curve; as a rule, active = well fitted cell-killing curve with a large enough effect in the repeat runs; inconclusive = weak or mixed curves; inactive = flat fitted curve, though single readings scatter.
# Assay: qHTS RealTime-Glo MT Cell Viability Assay in HepG2 cells - 24 hour (AID 1224867); note: nearly all actives have a fitted effect of over 50% in size
# Conditions: RealTime-Glo luminescence; series mostly up to 76.8 µM
# Excerpt: U.S. Tox21 Program National Center for Advancing Translational Sciences [NCATS] NIH Chemical Genomics Center [NCGC] U.S. Environmental Protection Agency [EPA] National Institutes of Environmental Health Sciences [NIEHS] National Toxicology Program [NTP] U.S. Food and Drug Administration [FDA] Tox21 Assay Overview: Measure of cell viability is critical in the cell-base assay. Analysis of cell viability is necessary for the characterization of cell responses to cytotoxic drugs and environmental stress. A RealTime-Glo MT Cell Viability Assay to monitor cell viability in real time of continues cell culture during 40 hours of compound treatment was used to screen Tox21 10K library compounds in HepG2 cells. The RealTime-Glo MT Cell Viability Assay is a nonlytic, homogeneous, bioluminescent method to measure cell viability in real time using a simple, plate-based method. The assay involves adding NanoLuc luciferase and a cell-permeant prosubstrate to cells in culture. Viable cells reduce the proprietary prosubstrate to generate a substrate for NanoLuc luciferase. This substrate diffuses from cells into the surrounding culture medium, where it is rapidly used by the NanoLuc Enzyme to produce a luminescent signal. The signal correlates with the number of viable cells, making the assay well suited for cytotoxicity studies.
# Tox21 Assay Protocol Summary: The mixture of HepG2 cell suspension and reagents were dispensed at 600cells/6 ul/well in 1536-well tissue culture treated black solid bottom plates using a Multidrop dispenser. After the assay plates were incubated at a 37 C/5% CO2 incubator for 5 hours, 23 nL of compounds dissolved in DMSO, positive and negative controls was transferred to the assay plate by a pintool work station. The plates were incubated at 37 C for 40 hours. The luminescence intensity were measured at 0h, 8h, 16h, 24h, 32h and 40h time points using ViewLux plate reader during compound treatment.
# Potency is the fitted concentration of half-maximal effect.
Compound,Potency,"activity change, negative = cytotoxicity"
CCCCCCCCCCCCCCCCCCOS(=O)(=O)O,inactive,
CCCCCCc1ccc(-c2ccc(C#N)cc2)cc1,inactive,
O=[N+]([O-])c1ccc(NCCO)c(OCCO)c1,inactive,
C[N+]1(CC2COC(c3ccccc3)(C3CCCCC3)O2)CCCCC1 (stereo not given),inactive,
Cc1nn(C)c(Oc2ccccc2)c1/C=N/OCc1ccc(C(=O)OC(C)(C)C)cc1,inactive,
CN(C)C(=O)NC1(c2ccccc2)CCN(CC[C@@]2(c3ccc(F)c(F)c3)CN(C(=O)c3ccccc3)CCO2)CC1,inactive,
O=C(O)CC(=O)C(=O)O,inactive,
CN1CCC(N(Cc2cccs2)c2ccccc2)CC1,inactive,
OC(C#CCN1CCCC1)(c1ccccc1)c1ccccc1,inactive,
CCOC(=O)Cc1cccc2ccccc12,inactive,
COC(C)OC,inactive,
CC(C)O.CC(C)O.CCOC(=O)/C=C(\C)O.CCOC(=O)/C=C(\C)O.[Ti],inactive,
C[C@@H](c1ncncc1F)C(O)(Cn1cncn1)c1ccc(F)cc1F (stereo not given in full),inactive,
Cc1[nH]c(C)c(Cl)c(=O)c1Cl,,3.53% [at 15.8 µM]
C[N+](C)(C)CCOC(=O)CCC(=O)OCC[N+](C)(C)C,inactive,
CCCCCC[C@@H](O)C/C=C\CCCCCCCC(=O)OC,inactive,
CC(C)(CO)[N+](=O)[O-],inactive,
Brc1c2ccccc2cc2ccccc12,inactive,
CC(C)Nc1ccc(NC(C)C)c2c1C(=O)c1ccccc1C2=O,inactive,
C[Si](C)(CCCN)O[Si](C)(C)CCCN,inactive,

Compound,Potency,"activity change, negative = cytotoxicity"
c1cc(CCCc2ccncc2)ccn1,inactive,
Clc1ccc(Cn2c(CN3CCCC3)nc3ccccc32)cc1,inactive,
CCC(C)(C)CC,inactive,
CCCCCCCCCCCCN1CCCCCC1=O,inactive,
C=C(C)C(=O)OCCOCC,inactive,
CCOC(=O)C(F)(F)F,inactive,
COc1cc2nc(N3CCN(C(=O)C4COc5ccccc5O4)CC3)nc(N)c2cc1OC (stereo not given),inactive,
O=[N+]([O-])c1ccc2[nH]ncc2c1,inactive,
Brc1c2ccccc2c(Br)c2ccccc12,,2.73% [at 6.97 µM]
NCC(=O)O,,3.17% [at 15.8 µM]
c1ccc(-c2ccccn2)nc1,inactive,
CCN(CC)CCNc1ccc(CNC=O)c2sc3ccc(OC)cc3c(=O)c12,21.9 µM (active),
Cn1c(=O)cc(Oc2ccc(F)cc2F)c2cnc(NCC(C)(C)O)nc21,inactive,
CCCCC,inactive,
CCOC(=O)C(O)c1ccccc1 (stereo not given),inactive,
O=C1[C@H]2CCCC[C@H]2C(=O)N1CCCCN1CCN(c2nsc3ccccc23)CC1,inactive,
O=C(NCCO[N+](=O)[O-])c1cccnc1,inactive,
CCCCCCCCCCO[C@@H]1O[C@H](CO)[C@@H](O)[C@H](O)[C@H]1O,inactive,
CCC(C)c1cc(C(C)(C)C)c(O)c(C(C)(C)C)c1 (stereo not given),inactive,
CCO[Si](CCCCl)(OCC)OCC,inactive,
